Measurements taken from PubChem BioAssay (NCATS).
Unmarked numbers belong to inactive results. Rule as the data show it: active = potency below about 10 µM; inactive = the rest.

molecular target: Lysosomal acid glucosylceramidase (Homo sapiens) (UniProt P04062); assay: Glucocerebrosidase-p2 (AID 348); settings: purified GBA, blue fluorogenic substrate, 40 min
Outline: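 Compounds titrated from 0.6 nM upwards against 0.2 nM enzyme in pH 5.9 citric acid/KH2PO4, taurocholate, tween-20; blue fluorogenic substrate 80 uM, 40 min room temperature, stopped and read Ex 365/Em 440 for AC50.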
Potency is read from the fitted curve at half-maximal effect.

Chain of Lysosomal acid glucosylceramidase (Homo sapiens) (P04062 whole entry, looked up): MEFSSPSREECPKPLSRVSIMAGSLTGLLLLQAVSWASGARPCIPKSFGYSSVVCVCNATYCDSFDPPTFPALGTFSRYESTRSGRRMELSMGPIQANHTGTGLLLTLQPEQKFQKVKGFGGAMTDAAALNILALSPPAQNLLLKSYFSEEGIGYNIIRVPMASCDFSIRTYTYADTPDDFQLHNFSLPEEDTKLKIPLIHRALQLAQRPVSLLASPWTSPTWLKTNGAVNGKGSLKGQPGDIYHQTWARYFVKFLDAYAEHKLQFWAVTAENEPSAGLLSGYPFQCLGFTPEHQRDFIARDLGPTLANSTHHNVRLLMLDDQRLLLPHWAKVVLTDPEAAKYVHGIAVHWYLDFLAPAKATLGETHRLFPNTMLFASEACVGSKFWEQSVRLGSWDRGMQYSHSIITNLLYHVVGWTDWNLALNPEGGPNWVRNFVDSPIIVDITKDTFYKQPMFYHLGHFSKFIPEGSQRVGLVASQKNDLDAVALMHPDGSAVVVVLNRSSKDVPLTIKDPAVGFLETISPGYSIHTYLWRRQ

SMILES | Potency [µM]
N[C@@H](CSC1(c2ccc(Cl)cc2)c2ccccc2-c2ccccc21)C(=O)O | > 11.4
OC[C@@H]1CCC[C@H](n2cnc3c(=S)nc[nH]c32)O1 | > 11.4
Cc1noc(C)c1C(=O)N1CCC2(CC1)CN(c1cccc(-c3ccccc3)c1)C2 | > 11.4
CC(=O)CSCc1ccccn1 | > 11.4
CC(C)CN(CC#N)CC(C)C | > 11.4
CC1(C)S[C@@H]2[C@H](C(=O)O)N=C(Cc3ccccc3)N2[C@H]1C(=O)O | > 11.4
O=C(O)c1cccc(N=Nc2c(S(=O)(=O)O)ccc3c2C(=O)c2ccccc2C3=O)c1O | > 11.4
O=[N+]([O-])c1ccc(CS(=O)Cc2ccccc2)cc1 (centres undefined) | > 11.4
O=C(O)c1ccncc1.O=C(O)c1ccncc1.[Cl][Pt]([Cl])([Cl])[Cl] | > 11.4
CC(CCc1nc2ccccc2s1)(c1ccc(O)cc1)c1ccc(O)cc1 | > 11.4
c1ccc(CN2COc3c(ccc4c5c(ccc34)CN(Cc3ccccc3)CO5)C2)cc1 | > 11.4
COc1ccc(C(=O)N2CCC[C@@]3(CCN(c4ccccc4)C3)C2)cc1 | > 11.4
O=C(O)CN1C(=O)O[C@@H](c2ccccc2)C1=O | > 11.4
O=S(=O)(c1ccccc1)N1CCN(S(=O)(=O)c2ccccc2)c2ccccc21 | > 11.4
Cc1nn(-c2ccc(S(=O)(=O)O)cc2)c(O)c1N=Nc1ccc(-c2ccc(N=Nc3ccc4c(S(=O)(=O)O)cc(S(=O)(=O)O)c(N)c4c3O)c(O)c2)cc1O.[Cu].[Cu] | > 11.4
CN1CCC[C@@H]1c1cccnc1.O=C(O)c1ccccc1O.O=C([OH2+])c1ccccc1O.O=C([OH2+])c1ccccc1O.O=C([OH2+])c1ccccc1O.[Cu] | > 11.4
O=C1OC2(c3ccc(O)cc3Oc3cc(O)ccc32)c2c1c(-c1ccccc1)c(-c1ccccc1)c(-c1ccccc1)c2-c1ccccc1 | > 11.4
CC(C)(CN)SCc1ccccc1 | > 11.4
COCCn1c(=O)c(-c2cc(F)cc(F)c2)nc2cnc(Oc3ccc(OC)cc3)nc21 | > 11.4
COc1ccc(Oc2ncc3nc(-c4ccccc4)c(=O)n(CCC#N)c3n2)cc1 | > 11.4

SMILES | Potency [µM]
CC(C)c1ccc2c(c1)CC[C@H]1[C@@](C)(CN)CCC[C@@]21C | > 11.4
CN1CCC[C@@H]1c1cccnc1.O=C(O)c1ccccc1O.O=C([OH2+])c1ccccc1O.O=C([OH2+])c1ccccc1O.O=C([OH2+])c1ccccc1O.[Mn] | > 11.4
Cn1c(N)nc2c(nc(OCc3ccccc3)n2[C@@H]2O[C@H](CO)[C@@H](O)[C@@H]2O)c1=O | > 11.4
O=C(O)c1oc(C(=O)O)c(C(=O)O)c1C(=O)O | > 11.4
OC(Cc1ccccc1)(Cc1ccccc1)c1ccccc1 | > 11.4
O=C(O)CN(CCN(CC(=O)O)CC(=O)O)CC(=O)O.[Mn] | > 11.4
Cc1cc(C)nc(NC(=O)COc2ccc(Cl)cc2)c1 | > 11.4
CCN(CC)COC(=S)S | > 11.4
CCc1ccc(CCC(=O)O)nc1 | > 11.4
CN1CCC[C@@H]1c1cccnc1.O=C(O)c1ccccc1O.O=C([OH2+])c1ccccc1O.O=C([OH2+])c1ccccc1O.[Mn] | > 11.4
COc1ccc(C(=O)N2CCC3(CC2)CCN(c2ccccn2)CC3)cc1 | > 11.4
O=C(O)CN(CCN(CC(=O)O)CC(=O)O)CC(=O)O.[Cu] | > 11.4
CCC(=O)[C@@H](c1ccccc1)c1ccccn1 | > 11.4
Cc1cc(OCC(=O)O)c(Cl)cc1Cl | > 11.4
NC(=O)NCCS[C@H]1CCCC[C@@H]1O | > 11.4
CN(C)CN1CSC(=S)N(CN(C)C)C1 | > 11.4
CCOC(=O)Cn1c(C(F)(F)F)nc2nc(Cl)c(Cl)nc21 | > 11.4
Cc1cc(Cl)ccc1OCC(=O)Oc1c(Cl)c(Cl)c(Cl)c(Cl)c1Cl | > 11.4
OCCSCc1cc(Cl)cc(Cl)c1O | > 11.4
